# Screening data from PubChem.
# ALR H2O2 inh: inhibitors of human ALR sulfhydryl oxidase, primary screen, biochemical, H2O2 detection, HRP-luminol luminescence, single point | AID 485317, 2010 | purified ALR, DTT oxidation | actives 3.8% (n = 290,000) | inhibition, % (no concentration beside the values);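 active = mean replicate inhibition above about 79%, with every replicate also reaching it, limit read from the data; inconclusive = only one of the two criteria met; inactive = mean below limit and not every replicate reaching it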
# Target sequence (P55789 whole entry, looked up): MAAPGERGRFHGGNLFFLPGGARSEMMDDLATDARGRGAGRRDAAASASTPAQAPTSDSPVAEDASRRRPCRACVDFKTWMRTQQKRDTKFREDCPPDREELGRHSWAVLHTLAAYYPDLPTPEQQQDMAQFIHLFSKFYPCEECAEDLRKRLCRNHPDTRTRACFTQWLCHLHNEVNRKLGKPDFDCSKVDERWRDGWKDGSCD
# MLLE-PAM2 inh: inhibitors of PABP1 MLLE–PAM2 peptide binding, primary screen, biochemical, fluorescence polarization, FITC-PAM2, GST-MLLE | Polyadenylate-binding protein 1 (Homo sapiens), P11940 | inhibition, % at 20 µM | actives 0.36% (n = 360,000) | AID 588489, 2011; in the data active = inhibition above about 35%, passing the limit was not always enough
# Efflux pump mplx: inhibitors of Candida efflux pumps in yeast, primary screen, S. cerevisiae, Nile Red, multiplex; actives 0.44% (n = 330,000); inhibition, % at 10 µM; AID 485275, 2010; S. cerevisiae Candida pump triplex;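 active = plate passing quality check with inhibition over a set limit, or well fluorescence over plate mean plus 4 SD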;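 also: Nile Red retained in pooled yeast measured as flow cytometry median fluorescence; higher means more Nile Red kept so more efflux inhibition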
# PABP polyA inh: PABP poly(A) RNA binding inhibitors, primary screen, biochemical, fluorescence polarization, uHTS; AID 2014, 2009; inhibition, % at 35 µM; actives 1% (n = 290,000); Polyadenylate-binding protein 1 (Homo sapiens), P11940;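 also: calls also rest on retests at 20 µM and on dose response follow-up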
# SUMO HTRF inh: inhibitors of in vitro SUMOylation cascade, primary screen, biochemical, HTRF, uHTS; SUMO-conjugating enzyme UBC9 (Homo sapiens), P63279; HTRF SUMOylation assay, SAE1/SAE2 + UBC9; inhibition, % at 35 µM; actives 0.36% (n = 290,000); in the data active = inhibition above about 50%, passing the limit was not always enough; inconclusive = no clear call, values can overlap the other calls
# Target sequence (P63279 whole entry, looked up): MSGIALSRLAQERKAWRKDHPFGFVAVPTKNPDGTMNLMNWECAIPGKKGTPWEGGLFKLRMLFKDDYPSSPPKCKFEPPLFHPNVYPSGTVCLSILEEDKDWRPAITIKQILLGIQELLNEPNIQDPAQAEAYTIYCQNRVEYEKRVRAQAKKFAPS
# eIF4H inh: human eIF4H binding inhibitors, primary screen, translation initiation inhibitor project, biochemical, uHTS, fluorescence polarization | eIF4H fluorescence polarization binding assay | inhibition, % at 35 µM | actives 0.94% (n = 290,000) | AID 2012, 2009;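 also: calls also rest on retests at 20 µM and on dose response follow-up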
# A number is an active result; i = inactive; ? = inconclusive; nt = no result given. In the library only some 4.7% were active in any assay of this set; here they are far more common. Unless noted, no rule for the calls is given here.
SMILES,ALR H2O2 inh,MLLE-PAM2 inh,Efflux pump mplx,PABP polyA inh,SUMO HTRF inh,eIF4H inh
O=C(O)c1ccc(O)c(O)c1,98.0,i,i,i,i,i
O=C(CSc1nccc(=O)[nH]1)N1CCN(c2ccccc2)CC1,92,i,i,i,i,i
Cc1c(C(=O)OCC(=O)NCc2ccco2)cccc1[N+](=O)[O-],i,i,i,nt,nt,nt
CNc1cccc(-c2ccc(N3CCN(C)CC3)nc2)n1,nt,i,nt,nt,nt,nt
NC(=O)CC(NC(=O)Cc1ccc(Br)cc1)c1ccc(NCCc2ccc(F)cc2)c([N+](=O)[O-])c1 (stereo not given),i,i,i,i,i,i
Cc1ccc(CN2CCN(C(=O)C3CCCO3)CC2)cc1 (stereo not given),99.4,i,i,i,i,i
CCc1ccccc1N(CC(=O)N1CCN(c2ccccc2)CC1)S(C)(=O)=O,98,i,i,i,i,i
Cc1ccc(S(=O)(=O)NNC(=O)C(=O)NNc2ccccn2)cc1,95,i,i,i,i,i
CCc1cccc(CC)c1NC(=O)c1cccc(S(=O)(=O)N2CCN(C)CC2)c1,i,i,i,i,i,i
CC(C)(C)c1cc(C(=O)N/N=C/c2ccc(O)cc2)n(-c2ccccc2)n1,93.7,i,i,i,i,i
Nc1ccccc1Sc1nc2ccccc2[nH]1,i,39,i,i,i,i
Cc1ccc(NC(=O)CSc2nc3ncc(Br)cc3[nH]2)cc1C,i,i,i,i,i,i
Cc1ccc(C(=O)CSC2=C(C#N)C(c3ccco3)CC(=O)N2)c(C)c1 (stereo not given),92,i,i,i,i,i
Cc1cc(NS(=O)(=O)c2ccc(NC(=O)c3cnc(Cl)c(Cl)c3)cc2)nc(C)n1,99,i,i,nt,nt,nt
O=C(Nc1ccc(N2CCN(Cc3ccccc3Cl)CC2)cc1)c1cccnc1,i,i,i,i,i,i
Cc1ccc2c(c1)C1CN(C)CCC1N2S(=O)(=O)c1ccccc1F (stereo not given),nt,i,i,nt,nt,nt
CSCc1ccc(C(=O)NC(C)c2ccc(-n3ccnc3)cc2)cc1 (stereo not given),98,i,i,i,i,i
O=C(C1CCC(CNc2c(N3CCOCC3)c(=O)c2=O)CC1)N1CCN(c2ccccc2)CC1 (stereo not given),87,i,i,i,i,i
COc1ccc2c(C(=O)c3ccc(C)cc3)n(Cc3ccc(C(N)=O)cc3)[n+]([O-])c2c1,i,i,i,nt,nt,nt
O=C(CSC1=NS(=O)(=O)c2cc(Cl)ccc2N1)Nc1cccc(F)c1,98,i,i,nt,nt,nt
O=C(O)c1oc2ccc(Br)cc2c1-n1cccc1,i,i,i,20,i,81
CC(=O)Nc1ccc(NC(=O)COC(=O)c2c3c(nc4ccccc24)CCN(Cc2ccccc2)C3)cc1,i,i,i,i,i,i
O=C(Nc1nc2ccc(S(=O)(=O)N3CCCCC3)cc2s1)c1cccnc1,i,i,i,i,i,i
CCOC(=O)C1(C)CCN1C(=O)c1cccc2ccccc12 (stereo not given),nt,i,nt,nt,nt,nt
COc1cc(/C=N/NC(=O)C2CCN(CC(O)COCc3ccccc3)CC2)cc(OC)c1OC (stereo not given),i,i,i,i,i,i
SMILES,ALR H2O2 inh,MLLE-PAM2 inh,Efflux pump mplx,PABP polyA inh,SUMO HTRF inh,eIF4H inh
O=C(CCl)Oc1ccc2occ(C(=O)c3cccs3)c2c1,97.3,i,i,i,i,i
CC1(C)CC(=O)C2=C(C1)Nc1cc3c(cc1C2c1ccc(F)cc1)OCO3 (stereo not given),98,i,i,i,i,i
COc1cc(-c2ccc3cc(OC)c(OC)c(OC)c3c2)cc(OC)c1OC,nt,i,nt,nt,nt,nt
CCC(C(=O)OCC(=O)NCc1ccc2c(c1)OCO2)c1ccccc1 (stereo not given),i,i,i,nt,nt,nt
C[C@@H]1CCCCO[C@@H](CN(C)S(=O)(=O)c2ccccc2)[C@@H](C)CN([C@H](C)CO)C(=O)c2cc(NS(=O)(=O)c3ccc(F)cc3)ccc2O1,nt,i,nt,nt,nt,nt
O=C(CNCC1CCCO1)Nc1ccc(N2CCCCCC2)cc1 (stereo not given),nt,i,i,i,i,i
Nc1cc(=O)[nH]n1C1CCN(c2ccccc2)CC1,94,i,i,i,i,i
CC(C)[C@@]1(c2ccc(Cl)cc2)ON(c2ccccc2C(F)(F)F)C1=O,i,nt,i,nt,nt,nt
Cc1cc(N2CCN(c3ccccc3)CC2)nc(N)n1,98,i,i,i,i,i
COc1ccc(-c2[nH]c(-c3ccccc3)nc2SCC(=O)Nc2nccs2)cc1,98.3,i,i,i,i,i
Nc1nc(-c2cc(O)ccc2[N+](=O)[O-])cc(-c2ccccc2)c1[N+](=O)[O-],i,i,i,84,98,98
CCCCCn1c(SCC2CCCO2)nc2cc(C(=O)N3CCC(C(N)=O)CC3)ccc2c1=O (stereo not given),nt,i,i,i,i,i
Nc1c(/C=C2/C=CC(=O)C(O)=C2)c(=O)nc2sc(CC(=O)N3CCCCC3)nn12,99,i,i,54,i,69
CN(C)c1ccc(NC(=O)COC(=O)CNC(=O)c2cccs2)cc1,96,i,i,nt,nt,nt
CC(C)[C@@H](N)C(=O)N/N=C/c1ccc2ncccc2c1,i,i,i,i,i,i
Cc1ccc(NC(=S)NNC(=O)c2c(Cl)c(C)nn2C)cc1,86.7,i,i,i,i,i
C#CCOCCOCCOCCNc1nc(N2CCN(C(=O)[C@H](CCC(=O)O)n3cc([C@@H](N)[C@H](C)CC)nn3)CC2)nc(N2CCN(C(=O)[C@H](CCCCN)n3cc([C@@H](N)CC(N)=O)nn3)CC2)n1,nt,i,i,nt,nt,nt
Cc1cc(C(F)(F)F)c2c(N)c(C(=O)Nc3cc(C)on3)sc2n1,nt,i,i,54.9,i,59.0
CNc1nc(SC(C)C(=O)Nc2ccc(Cl)c(Cl)c2)nc(N2CCOCC2)n1 (stereo not given),i,i,i,i,i,i
CN1CCN(c2nc3c(c(=O)[nH]c(=O)n3C)n2CCCSc2nnnn2-c2ccccc2)CC1,i,i,i,i,i,i
COC(=O)c1cccc(NC(=S)Nc2cccc(Cl)c2C)c1,i,i,i,i,i,i
O=C1NC(c2ccccc2)(C(F)(F)F)SC2=CCCCCN12 (stereo not given),i,42,i,i,i,i
COC(=O)c1ccc(NC(c2ccc(Cl)cc2)P(=O)(OC)OC)cc1 (stereo not given),i,i,i,1.6,i,79.8
O=C1N=C(N2CCOCC2)S/C1=C1\C(=O)N(Cc2ccccc2)c2ccc(Br)cc21,nt,nt,nt,i,i,i
CCCN(C(=O)c1nc2nc(C)cc(C)n2n1)c1c(N)n(Cc2ccccc2)c(=O)[nH]c1=O,i,i,i,nt,nt,nt
SMILES,ALR H2O2 inh,MLLE-PAM2 inh,Efflux pump mplx,PABP polyA inh,SUMO HTRF inh,eIF4H inh
O=C(CCCn1c(=S)[nH]c2cc3c(cc2c1=O)OCO3)N1CCN(c2ncccn2)CC1,i,i,i,i,i,i
Nc1cc(=O)nc(SCC(=O)Nc2ccccc2Cl)n1-c1ccccc1,99,i,i,i,i,i
COc1ccc(/C=C/C(=O)c2c(O)cc(C)oc2=O)c(OC)c1,i,i,i,58,i,?
Cc1ccc(S(=O)(=O)NNC(=O)CCC(=O)Nc2ccc(C)c(C)c2)cc1,i,i,i,i,i,i
Cn1cc(-c2ccc3c(c2)OCO3)c2ccccc21,nt,i,nt,nt,nt,nt
CC(=O)Nc1ccc(NC(=O)Cc2sc(-c3cccnc3)nc2-c2ccc(C)cc2)cc1,i,i,i,i,i,i
